The source of these data is PubChem BioAssay.

Records with an inconclusive call do not appear. The source made the active and inactive calls.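 The calls were made as follows, unless noted: active = Her2 level under about 52% in both replicate screens, with viability over 70% of control (limit read from the data); inconclusive = Her2 under the limit in one screen only, or viability under 70%; inactive = Her2 level above the set limit.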

The nature of assay [1]: Her2 expression decrease, cell viability multiplex – SKBR3 breast tumor cells, AlphaScreen, ATP viability, primary screen (AID 461).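 As to Her2 level: lower value means less Her2 protein in the cells.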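 As to viability: percent of carrier control wells set as 100% viability.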 The following applies: SKBR3 Her2 protein level, 18-24 h, measured here: SKBR3 viability, ATP luminescence, at 10 µM.
Assay [2] has as its target Receptor tyrosine-protein kinase erbB-2 (Homo sapiens) (UniProt P04626). The description is as above. The following applies: 18-24 h, at 10 µM, stronger effect = lower value.
Assay [3] is described as follows: reduced viability of SK-BR-3 breast cancer cells – cell-based, 24 h, human, pilot screen (AID 572;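 active = viability at or below 10% of carrier control in both of two separate runs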;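 also: compound exposure lasted between 18 and 24 h rather than exactly 24 h; 100% = carrier-treated control wells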). The following applies: SK-BR-3 viability, CellTiter-Glo luminescence, at 10 µM, stronger effect = lower value. In general terms: In ATP-based viability assays light output follows the ATP content of the culture.
The nature of assay [4]: HUVEC growth inhibition – cell-based, human, primary screen (AID 575;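 active = viability at or below 30% in both replicate assays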;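 also: 100% = median of untreated cell wells with 0.1% DMSO on each plate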). The following applies: HUVEC proliferation, CellTiter-Glo luminescence, 72 h; at 10 µM; stronger effect = lower value.
Assay [5] in a line: H69AR cell proliferation blockers – human, duplicate replicates, primary screen (AID 580;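 active = viability at or under a set limit in both replicates, limit being median viability minus 3 SD, cut at about 48% in these data, passing the limit was not always enough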;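 also: 100% = mean luminescence of untreated wells and 0% = no signal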). The settings on record: H69AR lung tumor cells viability, ATP luminescence, 72 h; at 10 µM; stronger effect = lower value.
Assay [6] in a line: MRP1 drug-resistance reversers in H69AR cells – cell-based, doxorubicin co-treatment, pilot screen (AID 601;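 active = viability loss from added drug above about 55%, and viability with drug at most 40%, in both replicates, limit read from the data, passing the limit was not always enough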). The settings on record: CellTiter-Glo, 72 h, at 10 µM; for differential viability (reversal): stronger effect = higher value.
A short description of assay [7]: yeast transport mutant growth inhibition pilot in 384-well plates, post-Golgi transport modulator project (AID 636; in the data active = inhibition above about 31%). The settings on record: absorbance 615 nm, about 18 h, stronger effect = higher value.
Assay [8] in a line: growth suppression of yeast trafficking mutant, preliminary HTS, modulators of trafficking downstream of Golgi apparatus project, 1536-format plate, OD 615 nm (AID 637; in the data active = inhibition above about 30%). The following applies: yeast transport mutant growth, absorbance 615 nm, 18 h; stronger effect = higher value.
Assay [9] is described as follows: S. cerevisiae growth inhibition in permissive medium (OD615), pilot counter-assay for S. cerevisiae lifespan shortening project, permissive growth control (AID 705;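 active = growth inhibition above 25% in both replicates, a cutoff set 3 SD above the mean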). The following applies: OD615, 24 h, at 10 µM, stronger effect = higher value.
Assay [10] in a line: S. cerevisiae growth inhibition in restrictive medium, OD615, pilot screen, restrictive growth control, yeast lifespan reduction project (AID 706;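 active = growth inhibition above a set limit, 3 SD over mean compound inhibition, in both replicates, cut at about 43% in these data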;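 also: modified DeaD lifespan yeast strain shifted to restrictive glucose medium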). The following applies: OD615, 48 h, at 10 µM, stronger effect = higher value.
The nature of assay [11]: doxorubicin toxicity protection in MRP-1 cells – H69AR cells, CellTiter-Glo, duplicate, MRP-1 activator project, pilot screen (AID 807;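 active = viability increase at or above a cutoff of the median across tested compounds plus 3 SD, cut at about 8.5% in these data, passing the limit was not always enough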;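 also: compound pretreatment 18-22 h then 72 h combined with doxorubicin; 0% = doxorubicin alone and 100% = vehicle without doxorubicin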). The following applies: H69AR viability with doxorubicin, CellTiter-Glo luminescence; at 10 µM; stronger effect = higher value.
A short description of assay [12]: viability of HCT116 without oncogenic beta-catenin – human colon tumor cells, pilot screen (AID 823;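 active = cell viability at or below a set limit in both duplicate runs, the limit being the all-compound median minus 4 SD, cut at about 23% in these data, passing the limit was not always enough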;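 also: 0% = wells killed by 20 µM Hyamine and 100% = untreated DMSO cell wells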). The following applies: HCT116 beta-catenin knockout viability, CellTiter-Glo, 60 h; at 10 µM; stronger effect = lower value.
Assay [13] in a line: viability of PTEN-null HCT116 cells – cell-based, HCT116 clonal line, CellTiter-Glo, pilot screen (AID 824;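 active = viability at or below 27.92% in each of two runs, the all-compound median minus 4 SD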;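 also: 0% = 20 µM Hyamine control and 100% = vehicle cell control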). The following applies: HCT116 PTEN-deleted viability, 60 h, at 10 µM, stronger effect = lower value.
A short description of assay [14]: RAM pathway blockade in budding yeast – dse1pr::URA3 reporter, 5-FOA selection, pilot screen (AID 869;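 active = inhibition over a set limit, the all-compound mean plus 3 SD, in both replicate runs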;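 also: 0% = DMSO wells with no growth and 100% = 10 µM 1-NA-PP1 with full growth; RAM network block rescues cells from 5-FOA so hits raise OD615 growth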). The settings on record: S. cerevisiae dse1pr::URA3 5-FOA growth, OD615, 2 d; at 10 µM; stronger effect = higher value; strain carries analog-sensitive mutant Cbk1 kinase.
Assay [15] is described as follows: RAM signaling pathway blockade in yeast – S. cerevisiae, Pdr1DBD-CYC8 efflux-inhibited sensitized strain, primary screen (AID 1298;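 active = RAM network inhibition above 8.4% in each of two replicates, 3 SD over the compound average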;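 also: 0% = DMSO untreated cells without growth and 100% = 10 µM 1-NA-PP1 full growth; higher means more yeast growth rescued from 5-FOA killing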). The settings on record: S. cerevisiae cbk1-as DSE1-URA3 strain, 5-FOA growth OD615, 2 d; at 50 µM; stronger effect = higher value.
[16] abbreviates: H69AR cells + 2 uM doxorubicin, measured here: viability with 2 uM doxorubicin, stronger effect = lower value.
The mark [17] stands for this setting: H69AR cells, compound alone cytotoxicity.

Sequence of Receptor tyrosine-protein kinase erbB-2 (Homo sapiens) (P04626 whole entry, looked up): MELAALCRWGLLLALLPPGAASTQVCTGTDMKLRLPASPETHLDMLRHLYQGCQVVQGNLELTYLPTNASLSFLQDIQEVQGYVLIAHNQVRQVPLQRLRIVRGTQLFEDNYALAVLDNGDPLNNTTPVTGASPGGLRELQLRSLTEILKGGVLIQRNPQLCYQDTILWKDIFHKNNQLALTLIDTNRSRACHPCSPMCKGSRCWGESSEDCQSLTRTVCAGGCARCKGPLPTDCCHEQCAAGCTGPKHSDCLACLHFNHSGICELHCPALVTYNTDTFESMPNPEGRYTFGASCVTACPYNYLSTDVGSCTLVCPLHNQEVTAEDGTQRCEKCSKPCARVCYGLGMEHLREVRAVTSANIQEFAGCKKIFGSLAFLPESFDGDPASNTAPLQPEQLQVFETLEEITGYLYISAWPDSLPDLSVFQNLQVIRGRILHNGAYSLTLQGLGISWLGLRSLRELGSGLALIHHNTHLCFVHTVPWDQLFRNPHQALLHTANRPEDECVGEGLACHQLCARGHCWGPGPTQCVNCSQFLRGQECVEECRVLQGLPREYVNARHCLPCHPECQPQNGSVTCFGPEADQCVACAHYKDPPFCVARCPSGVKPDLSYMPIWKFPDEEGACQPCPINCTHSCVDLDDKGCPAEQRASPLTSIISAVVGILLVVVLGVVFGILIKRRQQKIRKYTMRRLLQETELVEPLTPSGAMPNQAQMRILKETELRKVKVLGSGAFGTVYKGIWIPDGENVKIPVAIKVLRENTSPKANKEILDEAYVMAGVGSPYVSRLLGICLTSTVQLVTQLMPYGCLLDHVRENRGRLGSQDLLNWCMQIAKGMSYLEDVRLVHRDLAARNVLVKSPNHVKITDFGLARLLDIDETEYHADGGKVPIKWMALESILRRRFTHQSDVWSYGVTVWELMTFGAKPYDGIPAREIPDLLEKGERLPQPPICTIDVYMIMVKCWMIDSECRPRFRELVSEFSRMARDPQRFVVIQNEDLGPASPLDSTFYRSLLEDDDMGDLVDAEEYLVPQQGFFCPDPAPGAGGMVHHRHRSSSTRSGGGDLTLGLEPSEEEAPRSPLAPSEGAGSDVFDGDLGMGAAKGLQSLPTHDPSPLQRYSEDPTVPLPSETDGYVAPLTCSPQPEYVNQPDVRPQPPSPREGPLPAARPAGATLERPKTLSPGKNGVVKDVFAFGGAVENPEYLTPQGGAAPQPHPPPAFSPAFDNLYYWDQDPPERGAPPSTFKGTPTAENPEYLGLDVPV

As for `Cc1c(C#N)c2ncnc(-c3ccccc3)c2n1-c1ccccc1`, the viability is 106% in assay [1]; 106% (inactive) in [3]; 85.5% (inactive) in assay [4]; 71.8% (inactive) in [5]; 19.3% in assay [6] (setting [16]); 71.8% in assay [6] (setting [17]). Further, the viability was 91% (inactive) in assay [12] and 85.9% (inactive) in [13]. The Her2 level in [2] is 101% (inactive). In addition, the differential viability (reversal) in assay [6] (H69AR cells + 2 uM doxorubicin) was 52.5% (inactive). Further, the inhibition in assay [7] is -3.64% (inactive); in [8], -4.92% (inactive); in assay [14], 0.395% (inactive). Also, the growth inhibition in assay [9] is -10.9% (inactive); in [10], -15.3% (inactive). The viability increase in assay [11] is -5.64% (inactive). Moreover, in assay [15], the RAM network inhibition was 5.06% (inactive).
For `COc1cccc(CNC(=O)Cn2c(=O)oc3ccccc32)c1OC`, the viability in [1] is 110%; in assay [3] it was 110% (inactive); in assay [4], 89.8% (inactive); in [5], 92.3% (inactive); in assay [6] (setting [16]) it was 92.2%; in assay [6] (setting [17]), 92.3%. Moreover, the viability in assay [12] is 104% (inactive); in assay [13], 91% (inactive). Also, the Her2 level in assay [2] was 99% (inactive). Besides, the differential viability (reversal) in assay [6] (H69AR cells + 2 uM doxorubicin) is 0.115% (inactive). In addition, the inhibition was -6.27% (inactive) in assay [7], -0.67% (inactive) in [8] and 0.75% (inactive) in assay [14]. In addition, the growth inhibition is -9.48% (inactive) in assay [9] and -12.4% (inactive) in [10]. In addition, in [11], the viability increase is -0.35% (inactive). Further, the RAM network inhibition in assay [15] is -0.26% (inactive).
`Cc1ccnc(NC(=O)C2CCCN(S(=O)(=O)c3cnc[nH]3)C2)c1` (centres undefined): the viability in assay [1] was 95.5%; in [3], 95.5% (inactive); in assay [4], 94.7% (inactive); in assay [5], 105% (inactive); in assay [6] (setting [16]), 97.4%; in assay [6] (setting [17]) it was 105%. The viability was 97.3% (inactive) in assay [12] and 96.1% (inactive) in assay [13]. Also, in assay [2], the Her2 level was 104% (inactive). The differential viability (reversal) in [6] (H69AR cells + 2 uM doxorubicin) is 8% (inactive). For the same molecule, the inhibition in [7] is 0.8% (inactive); in assay [8] it was -2.79% (inactive); in [14] it was 0.925% (inactive). In addition, the growth inhibition in [9] was 1.41% (inactive); in assay [10], -5.85% (inactive). Further, the viability increase in assay [11] was -1.81% (inactive). Moreover, the RAM network inhibition in assay [15] was 3.67% (inactive).
Turning to `Cc1occc1C(=O)N1CCN(Cc2ccccc2)CC1`, the viability in [1] was 85.5%; in assay [3], 85.5% (inactive); in [4], 98.1% (inactive); in [5] it was 89.3% (inactive); in [6] (setting [16]), 86%; in assay [6] (setting [17]) it was 89.3%. Further, the viability in assay [12] was 94.7% (inactive); in assay [13], 97.6% (inactive). For the same molecule, in assay [2], the Her2 level was 89% (inactive). The differential viability (reversal) in [6] (H69AR cells + 2 uM doxorubicin) was 3.23% (inactive). Besides, the inhibition was 0.26% (inactive) in assay [7] and -5.5% (inactive) in assay [8]. Moreover, the growth inhibition in assay [9] was -0.31% (inactive); in assay [10], -15.5% (inactive). Moreover, the viability increase in assay [11] was -1.95% (inactive). In addition, the RAM network inhibition in assay [15] was 2.68% (inactive).
Regarding `COc1ccc(OC)c(C(=O)c2ccc(C(=O)O)cc2)c1`, the viability in [1] was 120%; in assay [3], 120% (inactive); in [4], 87.2% (inactive); in assay [5], 103% (inactive); in [6] (setting [16]), 96.5%; in assay [6] (setting [17]) it was 103%. The viability in assay [12] is 105% (inactive); in assay [13], 103% (inactive). In addition, in [2], the Her2 level is 107% (inactive). Further, the differential viability (reversal) in [6] (H69AR cells + 2 uM doxorubicin) is 6.11% (inactive). Further, the inhibition was -3.73% (inactive) in assay [7], 1.94% (inactive) in assay [8] and 1.67% (inactive) in assay [14]. In addition, the growth inhibition in assay [9] is -10.1% (inactive); in assay [10], -16.1% (inactive). Further, the viability increase in assay [11] is 0.88% (inactive). Further, the RAM network inhibition in assay [15] was 0.12% (inactive).

For orientation: viability means a read-out of living cells in per cent, often relative to untreated cells. For orientation: inhibition means the drop in the measured response relative to a control, in per cent.
